The record followed here is PubChem BioAssay (NCATS).

Results filed as inconclusive are left out. Values without a mark were called inactive. The source made the active and inactive calls. The call rests on the fitted dose curve; in most records, active means well fitted inhibition curve with a large enough effect; inconclusive means small, poorly fitted or top-dose-only effect; inactive means flat fitted curve, though single readings scatter.
Potency means the concentration at half of the fitted maximal effect.

One assay concerns CP268. The experiment in a line: qHTS profiling for inhibitors of Plasmodium falciparum proliferation (AID 504749). Further: nearly all actives have a fitted effect of over 60% in size.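 On activity, negative = inhibition: 0% = DMSO vehicle and full inhibition = artemisinin control.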 As to conditions: P. falciparum in erythrocytes, SYBR Green DNA, 72 h; series mostly up to 28.7 µM; activity, negative = inhibition: at the top concentration. A digest of the protocol: (§1)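 Fluorescence of SYBR Green-bound parasite DNA, read at 485/535 nm, served as the growth measure. Infected erythrocytes were cultured with compound 72 h; artemisinin (0.29 uM) and DMSO wells defined the normalization range.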
On to `O=C(O)CCNC(=O)c1ccccc1`, for which the “activity, negative = inhibition” value was 0.15%.

In the case of `CC(=O)Nc1ccc(OC(=O)c2ccccc2OC(C)=O)cc1`, the “activity, negative = inhibition” value was -0.921%.

As for `OCCOCCN1CCN(C2=Nc3ccccc3Sc3ccccc32)CC1`, the “activity, negative = inhibition” value was -9.47%.

For the compound `CN1CCN(CCC(=O)N2c3ccccc3Sc3ccc(C(F)(F)F)cc32)CC1`, the “activity, negative = inhibition” value was -12.5%.

Take `CC(C)[N+](C)(C)CC(O)COc1cccc2ccccc12` (configuration not stated): the “activity, negative = inhibition” value was -12.9%.

In the case of `Cc1cccc(C)c1NC(=O)CN1CCCC1`, the “activity, negative = inhibition” value is -0.507%.

On to `O=C(CCN1CCN2CCCC2C1)N1c2ccccc2Sc2ccc(Cl)cc21` (configuration not stated), for which the “activity, negative = inhibition” value is -15.9%.

Regarding `CC(=O)O[C@H]1C[C@@H]2CC[C@@H]3[C@H](CC[C@@]4(C)[C@H]3C[C@H]([N+]3(C)CCCCC3)[C@@H]4OC(C)=O)[C@@]2(C)C[C@@H]1N1CCCCC1`, the “activity, negative = inhibition” value was -15.9%.

Take `CCCN(CCc1cccs1)[C@H]1CCc2c(O)cccc2C1`: the Potency was 10.7 µM (active).

In the case of `Cc1ccc(S(=O)(=O)NC(=O)NC2CCCC2)cc1`, the “activity, negative = inhibition” value is -2.26%.

Regarding `Cc1ccc(O)c([C@H](CCN(C(C)C)C(C)C)c2ccccc2)c1`, the Potency was 8.49 µM (active).

As to `CN(C)C(=O)Nc1ccc(Cl)c(Cl)c1`, the “activity, negative = inhibition” value was -20.5%.

For `O=C(Nc1cccc(C2=NCCN2)c1)Nc1cccc(C2=NCCN2)c1`, the Potency is 15.1 µM (active).

Turning to `CCCCCCCCOc1ccc(C(=O)c2ccccc2)c(O)c1`, the “activity, negative = inhibition” value is -3.86%.

Turning to `Cc1cc(-c2ccccc2)nnc1NCCN1CCOCC1`, the “activity, negative = inhibition” value is -12.5%.

In the case of `NS(=O)(=O)c1cc(C(=O)O)cc(N2CCCC2)c1Oc1ccccc1`, the “activity, negative = inhibition” value is 0.212% [at 12.8 µM].

As for `CN1CCN(C2=Nc3cc(F)ccc3Cc3ccccc32)CC1`, the “activity, negative = inhibition” value was -13.4%.

Consider `COc1ccc(CN(CCN(C)C)c2ncccn2)cc1`, for which the “activity, negative = inhibition” value is -4.43%.

For the compound `COc1cc(C(=S)N2CCOCC2)ccc1O`, the “activity, negative = inhibition” value is -0.759%.

As for `O=C(Nc1ncc([N+](=O)[O-])s1)c1cccs1`, the “activity, negative = inhibition” value is -10.9%.

For another assay, the system named is CP269. The assay is described as above. As to conditions: P. falciparum in erythrocytes, SYBR Green DNA, 72 h; series mostly up to 28.7 µM; activity, negative = inhibition: at the top concentration. A digest of the protocol:
as §1
With `O=C(O)CCNC(=O)c1ccccc1`, the “activity, negative = inhibition” value was -4.38%.

With `CC(=O)Nc1ccc(OC(=O)c2ccccc2OC(C)=O)cc1`, the “activity, negative = inhibition” value is -0.91%.

Take `OCCOCCN1CCN(C2=Nc3ccccc3Sc3ccccc32)CC1`: the “activity, negative = inhibition” value was -2.14%.

In the case of `CN1CCN(CCC(=O)N2c3ccccc3Sc3ccc(C(F)(F)F)cc32)CC1`, the “activity, negative = inhibition” value was -16.4%.

For `CCOCCn1c(N2CCCN(C)CC2)nc2ccccc21`, the “activity, negative = inhibition” value is -21.3%.

Take `Cc1cccc(C)c1NC(=O)CN1CCCC1`: the “activity, negative = inhibition” value was 4.08%.

With `CCCN(CCc1cccs1)[C@H]1CCc2c(O)cccc2C1`, the Potency was 15.1 µM (active).

As to `Cc1ccc(S(=O)(=O)NC(=O)NC2CCCC2)cc1`, the “activity, negative = inhibition” value was -0.0092%.

Consider `Cc1ccc(O)c([C@H](CCN(C(C)C)C(C)C)c2ccccc2)c1`, for which the Potency was 7.57 µM (active).

As for `CN1CCN(c2cc3c(cc2F)c(=O)c(C(=O)O)cn3-c2ccc(F)cc2)CC1`, the “activity, negative = inhibition” value is -27.3%.

`O=C(Nc1cccc(C2=NCCN2)c1)Nc1cccc(C2=NCCN2)c1`: the Potency was 12 µM (active).

In the case of `CCCCCCCCOc1ccc(C(=O)c2ccccc2)c(O)c1`, the “activity, negative = inhibition” value was -1.83%.

As to `Cc1cc(-c2ccccc2)nnc1NCCN1CCOCC1`, the “activity, negative = inhibition” value was -12.6%.

For the compound `NS(=O)(=O)c1cc(C(=O)O)cc(N2CCCC2)c1Oc1ccccc1`, the “activity, negative = inhibition” value was 0.982% [at 12.8 µM].

For `CN1CCN(C2=Nc3cc(F)ccc3Cc3ccccc32)CC1`, the “activity, negative = inhibition” value is -21.9%.

Take `COc1ccc(CN(CCN(C)C)c2ncccn2)cc1`: the “activity, negative = inhibition” value was -6.8%.

On to `CCN(CC)CCOc1ccccc1C(=O)CCc1ccccc1`, for which the “activity, negative = inhibition” value is -27%.

Turning to `CCCCCN=C(N)N/N=C/c1c[nH]c2ccc(OC)cc12`, the Potency was 13.5 µM (active).

As for `COc1cc(C(=S)N2CCOCC2)ccc1O`, the “activity, negative = inhibition” value is 1.34%.

Turning to `O=C(Nc1ncc([N+](=O)[O-])s1)c1cccs1`, the “activity, negative = inhibition” value is 0.333%.

For the next assay, the system named is CP286. The assay is described as above. Conditions: P. falciparum in erythrocytes, SYBR Green DNA, 72 h; series mostly up to 28.7 µM; activity, negative = inhibition: at the top concentration. In outline:
as §1
Consider `O=C(O)CCNC(=O)c1ccccc1`, for which the “activity, negative = inhibition” value is 0.0292%.

Regarding `CC(=O)Nc1ccc(OC(=O)c2ccccc2OC(C)=O)cc1`, the “activity, negative = inhibition” value is -1.24%.

Consider `OCCOCCN1CCN(C2=Nc3ccccc3Sc3ccccc32)CC1`, for which the “activity, negative = inhibition” value is -7.82%.

Take `O=S(c1cc(Cl)cc(Cl)c1O)c1cc(Cl)cc(Cl)c1O`: the “activity, negative = inhibition” value is -58.3%.

Take `CCOCCn1c(N2CCCN(C)CC2)nc2ccccc21`: the “activity, negative = inhibition” value was -21.8%.

Turning to `Cc1cccc(C)c1NC(=O)CN1CCCC1`, the “activity, negative = inhibition” value was -6.49%.

Regarding `NC(N)=NN=C(/C=C/c1ccc([N+](=O)[O-])o1)/C=C/c1ccc([N+](=O)[O-])o1`, the Potency is 2.24 µM (active).

With `CCCN(CCc1cccs1)[C@H]1CCc2c(O)cccc2C1`, the Potency is 10 µM (active).

In the case of `Cc1ccc(S(=O)(=O)NC(=O)NC2CCCC2)cc1`, the “activity, negative = inhibition” value was 2.23%.

As to `Cc1ccc(O)c([C@H](CCN(C(C)C)C(C)C)c2ccccc2)c1`, the Potency is 3.98 µM (active).

Consider `CN(C)C(=O)Nc1ccc(Cl)c(Cl)c1`, for which the “activity, negative = inhibition” value is -27.9%.

As for `CCN(CC)CCOc1ccc2c(c1)C(=O)c1cc(OCCN(CC)CC)ccc1-2`, the Potency was 10 µM (active).

With `O=C(Nc1cccc(C2=NCCN2)c1)Nc1cccc(C2=NCCN2)c1`, the Potency was 2 µM (active).

With `CCCCCCCCOc1ccc(C(=O)c2ccccc2)c(O)c1`, the “activity, negative = inhibition” value is -1.61%.

For the compound `Cc1cc(-c2ccccc2)nnc1NCCN1CCOCC1`, the “activity, negative = inhibition” value was -18.7%.

Take `NS(=O)(=O)c1cc(C(=O)O)cc(N2CCCC2)c1Oc1ccccc1`: the “activity, negative = inhibition” value is -0.178% [at 12.8 µM].

Regarding `Cc1ncc(CO)c(C=O)c1O`, the “activity, negative = inhibition” value is 0.177%.

As to `CN1CCN(C2=Nc3cc(F)ccc3Cc3ccccc32)CC1`, the “activity, negative = inhibition” value is -22.6%.

In the case of `COc1ccc(CN(CCN(C)C)c2ncccn2)cc1`, the “activity, negative = inhibition” value was 0.623%.

Turning to `CN(CCCN1c2ccccc2CCc2ccccc21)CC(=O)c1ccc(Cl)cc1`, the Potency was 7.08 µM (active).

In the case of `COc1cc(C(=S)N2CCOCC2)ccc1O`, the “activity, negative = inhibition” value was 0.606%.

With `O=C(Nc1ncc([N+](=O)[O-])s1)c1cccs1`, the “activity, negative = inhibition” value was -3.99%.
